# Data published in the OligoGym collection.
# Target: ADCYAP1
# Assay: pooled miR-30 sensor sort-seq; sequence = guide strand
# Conditions: shRNA
# Also: reference of the scale not given here.
row,Sequence,sensor-assay potency score (higher = more potent)
1,TTCCGGTAGCGGCTGTAGCTGT,-1.35
2,TATCCCATAGACCAGCAGGGCC,-1.32
3,TTGGATAGAACACACGAGCGAT,-0.826
4,TTCCTCTGGCCTGATCCCGGGG,-1.18
5,TTTGTTTCCGGTAGCGGCTGTA,-0.47
6,TTGTTTCCGGTAGCGGCTGTAG,-0.993
7,TACGCCTCTTCCTCTGGCCTGA,-1.02
8,TGTCCGTGAAGATCCCGTCCGA,-0.344
9,TGTTTGGATAGAACACACGAGC,-1.09
10,TAGCGGCTGTAGCTGTCCGTGA,-1.1
11,TCTTCCTCTGGCCTGATCCCGG,-1.48
12,TAACCCTTTGTTTATACCTCTT,-0.602
13,ATTTGTTTCCGGTAGCGGCTGT,-0.122
14,TTGACAGCCATTTGTTTCCGGT,-0.424
15,TAGCTGTCCGTGAAGATCCCGT,-0.391
16,TTACATAAATACATGTTTGGAT,-0.0777
17,TAGGCCTCGTTAAGGATCCCGT,-0.922
18,TGCTGTGCATGATTATCCCATA,-1.74
19,TCCGTGAAGATCCCGTCCGAGT,-1.83
20,TTTGTTTATACCTCTTCCCTAG,0.232
21,TTGTTTATACCTCTTCCCTAGG,-0.956

# Target: ADC
# Assay: as above
# Conditions: shRNA
row,Sequence,sensor-assay potency score (higher = more potent)
1,TTCTGCAGCCATCAGCTGCCTT,-1.15
2,TGACACTCCAAACTTTAGGCTC,-0.511
3,TTTTCAAGCAGGTGTCTGCAGG,-0.788
4,TACACGATGGTCTTGGAGGTGG,-0.24
5,ATGTTGTCAAAGACCAGCCAGT,-1.56
6,TTCAGTGACACTCCAAACTTTA,-0.979
7,TTTCAGTGACACTCCAAACTTT,-0.644
8,TGGTCTTGGAGGTGGAACCATT,-1.77
9,TTGATCACGGAAGCAATCTCTT,-0.838
10,TTGTCAAACAGGACTGAGTTGA,-0.112
11,TTGCATACTTGAACTACAGCGA,0.563
12,TTCTTCTGCAGGATGGGGGTAG,-0.285

# Target: ADD2
# Assay: as above
# Conditions: shRNA
row,Sequence,sensor-assay potency score (higher = more potent)
1,TTCACTGCAAGAAACTCCCTTA,0.39
2,TCTGTTGTTTTGATCCTCCTTA,0.276
3,TTTAGTTTTGAAGTGCCTGAGA,-0.472
4,TTGCTTGTTTCTGTCTTCTTAG,-0.81
5,TTTCTCTCCATCAAGTTCTAGT,-0.228
6,TCGGTAGACACTGCTGATCTTG,-0.972
7,TAGAGGTATCAACATCCGTGTC,-1.2
